Active and inactive are the calls of the source. Rule for the calls: active = hit-call score of the fitted dose curve at least 0.9, where 1 is the maximum; inactive = score below 0.9.
What was measured:
Conditions in all cases: mRNA level, 48 h; actives raise or lower the signal
[1] = read-out: Insulin Like Growth Factor 1 (IGF1), IGF1 (gene 3479); assay: LTEA_HepaRG_IGF1: Life Technologies and Expression Analysis (LTEA) Assay for Insulin Like Growth Factor 1 (IGF1) using HepaRG (AID 2283506)
Summary of the method: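 Endpoint: IGF1 mRNA change by qRT-PCR, housekeeping-normalized, fitted bidirectionally relative to 0.5% DMSO vehicle. Human HepaRG cells were treated 48 h in serum-free induction medium, eight half-log concentrations topping at 100 uM.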

[2] = read-out: Intercellular Adhesion Molecule 1 (ICAM1), ICAM1 (gene 3383); assay: LTEA_HepaRG_ICAM1: Life Technologies and Expression Analysis (LTEA) Assay for Intercellular Adhesion Molecule 1 (ICAM1) using HepaRG (AID 2283507)
Summary of the method: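 Differentiated human HepaRG cells in serum-free induction medium exposed 48 h in duplicate to 8 half-log concentrations (top 100 uM, 0.5% DMSO). ICAM1 mRNA quantified by TaqMan qRT-PCR, normalized to ACTB, GAPDH and POLR2A; bidirectional fitting versus DMSO.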

[3] = read-out: Insulin-like growth factor-binding protein 1 (IGFBP1), IGFBP1 (gene 3484); assay: LTEA_HepaRG_IGFBP1: Life Technologies and Expression Analysis (LTEA) Assay for Insulin-like growth factor-binding protein 1 (IGFBP1) using HepaRG (AID 2283508)
Summary of the method: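 HepaRG cells, plated 48 h then switched to serum-free induction medium, exposed in duplicate for 48 h to 8-point half-log series from 100 uM in 0.5% DMSO. mRNA measured by qRT-PCR, normalized to ACTB/GAPDH/POLR2A; bidirectional fit versus DMSO.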

[4] = read-out: Interleukin 6 Receptor (IL6R), IL6R (gene 3570); assay: LTEA_HepaRG_IL6R: Life Technologies and Expression Analysis (LTEA) Assay for Interleukin 6 Receptor (IL6R) using HepaRG (AID 2283510)
Summary of the method: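 In this HepaRG screen, test chemicals act on cells for 48 h at up to 100 uM (eight half-log points, duplicate wells). IL6R expression is quantified by qRT-PCR after normalization to ACTB, GAPDH and POLR2A, with DMSO as baseline.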

[5] = read-out: Potassium channel subfamily K member 1 (KCNK1), KCNK1 (gene 3775); assay: LTEA_HepaRG_KCNK1: Life Technologies and Expression Analysis (LTEA) Assay for Potassium channel subfamily K member 1 (KCNK1) using HepaRG (AID 2283511)
Summary of the method: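 KCNK1 transcript measured by TaqMan qRT-PCR against three housekeeping genes, after HepaRG cells were treated 48 h with eight half-log concentrations (top 100 uM, 0.5% DMSO). Curves fitted bidirectionally relative to vehicle.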

[6] = read-out: Lipase C (LIPC), LIPC (gene 3990); assay: LTEA_HepaRG_LIPC: Life Technologies and Expression Analysis (LTEA) Assay for Lipase C (LIPC) using HepaRG (AID 2283514)
Summary of the method: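 LIPC expression was quantified by qRT-PCR against three housekeeping genes (ACTB, GAPDH, POLR2A). Differentiated human HepaRG cells received eight half-log doses (top 100 uM, 0.5% DMSO) in duplicate for 48 h; fitting bidirectional relative to DMSO.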

[7] = read-out: Lipoprotein lipase (LPL), LPL (gene 4023); assay: LTEA_HepaRG_LPL: Life Technologies and Expression Analysis (LTEA) Assay for Lipoprotein lipase (LPL) using HepaRG (AID 2283515)
Summary of the method: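 LPL transcript levels quantified by TaqMan qRT-PCR against three housekeeping genes after 48 h chemical treatment of HepaRG cells. Eight-point half-log series from 100 uM in 0.5% DMSO, tested in duplicate; bidirectional fitting versus vehicle.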

[8] = read-out: MicroRNA 122 (MIR122), gene 406906; assay: LTEA_HepaRG_MIR122: Life Technologies and Expression Analysis (LTEA) Assay for MicroRNA 122 (MIR122) using HepaRG (AID 2283516); note: the transcript read is the microRNA miR-122
Summary of the method: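 Changes in transcript abundance, up or down relative to 0.5% DMSO vehicle, were scored after 48 h chemical treatment of HepaRG cells (maximum 100 uM). Quantification used TaqMan qRT-PCR normalized to housekeeping genes.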

[9] = read-out: matrix metalloproteinase-10 (MMP10), MMP10 (gene 4319); assay: LTEA_HepaRG_MMP10: Life Technologies and Expression Analysis (LTEA) Assay for matrix metalloproteinase-10 (MMP10) using HepaRG (AID 2283517)
Summary of the method: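 Expression measured by TaqMan qRT-PCR with ACTB/GAPDH/POLR2A normalisation after 48 h chemical exposure of HepaRG cells. Eight half-log concentrations, top 100 uM, 0.5% DMSO vehicle, duplicates; gain or loss fitted against vehicle.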

MYC, MYC (gene 4609) = assay: LTEA_HepaRG_MYC: Life Technologies and Expression Analysis (LTEA) Assay for MYC using HepaRG (AID 2283518)
Summary of the method: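 Differentiated HepaRG cells exposed 48 h in serum-free induction medium to 8 concentrations (top 100 uM, half-log steps; 0.5% DMSO), duplicate. MYC mRNA measured by Fluidigm qRT-PCR, normalized to ACTB, GAPDH, POLR2A; bidirectional fit versus DMSO.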

[10] = read-out: Paternally Expressed 10 (PEG10), PEG10 (gene 23089); assay: LTEA_HepaRG_PEG10: Life Technologies and Expression Analysis (LTEA) Assay for Paternally Expressed 10 (PEG10) using HepaRG (AID 2283520)
Summary of the method: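 After 48 h exposure of differentiated HepaRG cells (0.5% DMSO vehicle, eight concentrations up to 100 uM, duplicates), PEG10 mRNA was measured by TaqMan qRT-PCR. Values were normalised to endogenous control genes and analysed bidirectionally against vehicle.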

[11] = read-out: Nuclear factor NF-kappa-B p105 subunit (Homo sapiens) (UniProt P19838); assay: LTEA_HepaRG_NFKB1: Life Technologies and Expression Analysis (LTEA) Assay for Nuclear Factor Kappa B Subunit 1 (NFKB1) using HepaRG (AID 2283521);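 note: TaqMan qRT-PCR transcript normalised to ACTB GAPDH and POLR2A housekeeping genes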
Summary of the method: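 Differentiated human HepaRG cells in serum-free induction medium with 0.5% DMSO were exposed for 48 h to eight half-log concentrations, top 100 uM, in duplicate. NFKB1 mRNA measured by Fluidigm TaqMan qRT-PCR, normalised to ACTB, GAPDH and POLR2A; bidirectional fit versus DMSO.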

[12] = read-out: Protein phosphatase 2A (PPP2R4), PTPA (gene 5524); assay: LTEA_HepaRG_PPP2R4: Life Technologies and Expression Analysis (LTEA) Assay for Protein phosphatase 2A (PPP2R4) using HepaRG (AID 2283522)
Summary of the method: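 Using HepaRG cultures maintained in 0.5% DMSO, chemicals are tested 48 h at up to 100 uM in duplicate. Induction or suppression of PPP2R4 mRNA, measured by qRT-PCR, is fitted bidirectionally against the vehicle baseline.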

[13] = read-out: Phosphatase and tensin (PTEN), PTEN (gene 5728); assay: LTEA_HepaRG_PTEN: Life Technologies and Expression Analysis (LTEA) Assay for Phosphatase and tensin (PTEN) using HepaRG (AID 2283523)
Summary of the method: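 Read-out: TaqMan qRT-PCR of PTEN transcript, normalized to three housekeeping genes, fitted in both directions against 0.5% DMSO. Differentiated human HepaRG cultures received chemicals for 48 h, eight-point half-log series topping at 100 uM.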

[14] = read-out: solute carrier (SLC22A1), SLC22A1 (gene 6580); assay: LTEA_HepaRG_SLC22A1: Life Technologies and Expression Analysis (LTEA) Assay for solute carrier (SLC22A1) using HepaRG (AID 2283524)
Summary of the method: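 Transcript level of SLC22A1 quantified by qRT-PCR (normalized to three housekeeping genes) after 48 h chemical exposure of HepaRG cells, eight concentrations up to 100 µM, half-log steps, 0.5% DMSO vehicle. Gain or loss relative to DMSO fitted bidirectionally.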

[15] = read-out: Keratin 19 (KRT19), KRT19 (gene 3880); assay: LTEA_HepaRG_KRT19: Life Technologies and Expression Analysis (LTEA) Assay for Keratin 19 (KRT19) using HepaRG (AID 2283512)
Summary of the method: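 Differentiated HepaRG cells in serum-free induction medium, exposed 48 h in duplicate to 8 half-log concentrations up to 100 uM in 0.5% DMSO. KRT19 mRNA by qRT-PCR, normalized to ACTB, GAPDH, POLR2A; bidirectional fit vs DMSO.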

[16] = read-out: matrix metalloproteinase-3 (MMP3), MMP3 (gene 4314); assay: LTEA_HepaRG_MMP3: Life Technologies and Expression Analysis (LTEA) Assay for matrix metalloproteinase-3 (MMP3) using HepaRG (AID 2283519)
Summary of the method: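 Fluidigm-based TaqMan qRT-PCR, normalized to ACTB, GAPDH and POLR2A and fitted bidirectionally versus 0.5% DMSO, measured transcript levels. Treatment: duplicate 48 h exposures of HepaRG cells, ~100,000/well, to eight half-log concentrations topping at 100 uM.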

[17] = read-out: Pyruvate Dehydrogenase Kinase 4 (PDK4), PDK4 (gene 5166); assay: LTEA_HepaRG_PDK4: Life Technologies and Expression Analysis (LTEA) Assay for Pyruvate Dehydrogenase Kinase 4 (PDK4) using HepaRG (AID 2283525)
Summary of the method: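 Readout is qRT-PCR of PDK4 transcript, normalized to three housekeeping genes, with bidirectional fitting against 0.5% DMSO vehicle. Differentiated HepaRG cells were treated 48 h in serum-free induction medium, duplicate wells, eight-point half-log series topping at 100 uM.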

[18] = read-out: JUN Transcription Factor, JUN (gene 3725); assay: LTEA_HepaRG_JUN: Life Technologies and Expression Analysis (LTEA) Assay for JUN Transcription Factor using HepaRG (AID 2283513)
Summary of the method: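 Gene-expression endpoint: JUN mRNA (qRT-PCR, normalized to three reference genes) in HepaRG cultures treated 48 h with chemicals, duplicate wells, 100 uM maximum with half-log dilutions; bidirectional fitting relative to 0.5% DMSO.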

Measured: outcome

Sequence of Nuclear factor NF-kappa-B p105 subunit (Homo sapiens) (P19838 whole entry, looked up): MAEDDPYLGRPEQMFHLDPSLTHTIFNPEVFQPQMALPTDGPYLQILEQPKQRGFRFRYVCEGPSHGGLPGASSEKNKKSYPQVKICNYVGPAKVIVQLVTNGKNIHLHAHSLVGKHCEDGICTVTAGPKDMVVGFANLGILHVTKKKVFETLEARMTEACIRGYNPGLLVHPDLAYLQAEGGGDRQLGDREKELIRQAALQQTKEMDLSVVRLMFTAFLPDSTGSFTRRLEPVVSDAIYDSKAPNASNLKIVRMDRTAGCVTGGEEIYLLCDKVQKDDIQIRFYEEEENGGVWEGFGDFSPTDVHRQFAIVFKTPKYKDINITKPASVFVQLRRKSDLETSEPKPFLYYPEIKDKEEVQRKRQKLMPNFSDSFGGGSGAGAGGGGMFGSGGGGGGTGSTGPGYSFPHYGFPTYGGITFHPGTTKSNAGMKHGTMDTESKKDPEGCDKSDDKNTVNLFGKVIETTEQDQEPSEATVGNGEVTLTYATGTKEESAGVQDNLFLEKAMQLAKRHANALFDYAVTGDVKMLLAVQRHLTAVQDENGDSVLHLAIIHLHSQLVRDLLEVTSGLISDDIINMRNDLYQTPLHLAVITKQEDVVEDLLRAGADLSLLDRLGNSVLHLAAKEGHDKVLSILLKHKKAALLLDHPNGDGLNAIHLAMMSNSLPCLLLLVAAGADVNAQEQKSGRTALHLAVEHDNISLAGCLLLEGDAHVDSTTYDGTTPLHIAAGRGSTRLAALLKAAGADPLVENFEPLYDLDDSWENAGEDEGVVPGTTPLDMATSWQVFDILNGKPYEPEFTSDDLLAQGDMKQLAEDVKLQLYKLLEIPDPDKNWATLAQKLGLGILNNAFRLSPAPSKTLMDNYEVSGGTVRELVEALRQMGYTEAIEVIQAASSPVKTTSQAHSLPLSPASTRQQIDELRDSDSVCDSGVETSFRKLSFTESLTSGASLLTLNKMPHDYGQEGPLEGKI

COC(=O)c1c(Cl)c(Cl)c(C(=O)OC)c(Cl)c1Cl
not listed: [15] | [16] | [17] | [18]
inactive: all other assays above

CCC(C)(C)C(=O)O[C@H]1C[C@@H](C)C=C2C=C[C@H](C)[C@H](CC[C@@H]3C[C@@H](O)CC(=O)O3)[C@H]21
not listed: [11] | [18]
inactive: all other assays above

CC(C)=CCC/C(C)=C\CO
not listed: [15]
inactive: all other assays above

CC[C@H]1OC(=O)[C@H](C)[C@@H](O[C@H]2C[C@@](C)(OC)[C@@H](O)[C@H](C)O2)[C@H](C)[C@@H](O[C@@H]2O[C@H](C)C[C@H](N(C)C)[C@H]2O)[C@](C)(O)C[C@@H](C)C(=O)[C@H](C)[C@@H](O)[C@]1(C)O
not listed: [16] | [17] | [18]
inactive: all other assays above
